For orientation: AC50 means the concentration giving half of the maximal activity seen.

The nature of assay [1]: CCTE_Harrill_HTTr_Viability_MCF7: CCTE's 6-hour Cell Viability Assessment for the High-Throughput Transcriptomics (HTTr) Platform, in MCF-7 cells cultured in DMEM + 10% fetal bovine serum, Harrill Lab (AID 2284010). The essentials:
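PI exclusion, high-content imaging; 8-pt dilution series, 6 h exposure; bidirectional fit vs DMSO (neg. ctrl/baseline); gain of signal = loss of membrane integrity.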

A short description of assay [2]: CCTE_Harrill_HTTr_Apoptosis_MCF7: CCTE's 6-hour Apoptosis Assessment for the High-Throughput Transcriptomics (HTTr) Platform, in MCF-7 cells cultured in DMEM + 10% fetal bovine serum, Harrill Lab (AID 2284011). The essentials: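 MCF-7 (DMEM + 10% FBS), 384-well; 8-pt dilution series, 6 h chemical exposure; caspase-3/7 activation via CellEvent Caspase 3/7 Green, HCI; bidirectional fit vs DMSO.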

A short description of assay [3]: CCTE_Harrill_HTTr_CellCount_MCF7: CCTE's Cell Proliferation Assessment for the High-Throughput Transcriptomics (HTTr) Platform, Harrill Lab (AID 2284012; active means hit-call score of the fitted dose curve at least 0.9, where 1 is the maximum;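 further: count of Hoechst-stained nuclei per well by high-content imaging in MCF-7 cells; cells exposed to compound for six hours; intended direction is loss of nuclei count meaning fewer cells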). The essentials: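 Readout: Hoechst nuclear count by high-content imaging. MCF-7, 8-point dilution series, 6 h exposure. Bidirectional fit vs DMSO baseline.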

Records with an inconclusive call do not appear. The source holds several records for some structures; these can differ, active in one and inactive in another. The source made the active and inactive calls. How the source made its calls, unless noted: active means hit-call score of the fitted dose curve at least 0.9, where 1 is the maximum; inactive means score below 0.9.

Regarding `CC[C@H]1OC(=O)[C@H](C)[C@@H](O[C@H]2C[C@@](C)(OC)[C@@H](O)[C@H](C)O2)[C@H](C)[C@@H](O[C@@H]2O[C@H](C)C[C@H](N(C)C)[C@H]2O)[C@](C)(O)C[C@@H](C)C(=NOCOCCOC)[C@H](C)[C@@H](O)[C@]1(C)O`, the outcome in assay [1], in assay [2] and in assay [3] was inactive.
For the compound `C[C@]12C=CC(=O)C=C1CC[C@@H]1[C@@H]2[C@@H](O)C[C@@]2(C)[C@H]1CC[C@]2(O)C(=O)CO`, the outcome in assay [1], in assay [2] and in assay [3] was inactive.
`Cc1ccc(C(C)(C)C)cc1`: the result in assay [1], in assay [2] and in assay [3] was inactive.
In the case of `CCC(=O)Oc1ccc(/C(CC)=C(\CC)c2ccc(OC(=O)CC)cc2)cc1`, the result in assay [1], in assay [2] and in assay [3] was inactive.
Turning to `O=c1cc(-c2ccccc2)oc2ccccc12`, the outcome in assay [1] and in assay [2] was inactive.
For the compound `CN(C)c1ccc(C(=N)c2ccc(N(C)C)cc2)cc1`, the result in assay [1], in assay [2] and in assay [3] was inactive. In addition, in assay [2], the AC50 is 40.5 µM (active).
`CCCCCC/C=C\CCCCCCCC(=O)O`: the result in assay [1], in assay [2] and in assay [3] was inactive.
In the case of `O=Cc1ccc(CO)o1`, the result in assay [1] and in assay [2] was inactive.
As to `CC(=O)[C@@]1(O)CC[C@H]2[C@@H]3C[C@H](C)C4=CC(=O)C=C[C@]4(C)[C@@]3(F)[C@@H](O)C[C@@]21C`, the outcome in assay [1], in assay [2] and in assay [3] was inactive.
As to `CN(C)c1ccc(N=Nc2ccccc2C(=O)O)cc1`, the result in assay [1], in assay [2] and in assay [3] was inactive.
On to `Cc1oncc1C(=O)Nc1ccc(C(F)(F)F)cc1`, for which the outcome in assay [1], in assay [2] and in assay [3] was inactive.
Turning to `c1ccc2c(c1)ccc1cc3c(ccc4ccccc43)cc12`, the outcome in assay [1] and in assay [2] was inactive.
For `Cc1cc(=O)n(-c2ccccc2)n1C`, the result in assay [1] and in assay [2] was inactive.

For the origin of these results see PubChem BioAssay (EPA / NIEHS).
